Here are results for six compounds from publication PMC11062922 (Nature Chemical Biology, 2023).

Read-outs that look alike come from different tables or passages of the source.

Holding throughout (set-up): species or system human, MV4-11 + K-562 + COLO205 + SK-N-BE2 + OVCAR-8
One experiment relates to CSNK1A1. The note with it: read-out: apparent Kd; compound concentrations: 100 nM and 1000 nM (sheet 'Samples'), CATDS: 6.4218500177313606E-2; n = 1.
The subject of the next experiment is CSNK1D. The note with it: read-out: apparent Kd, n = 1.
The test system of the next experiment is CSNK1E. The note with it: read-out: apparent Kd, n = 1.
The next experiment has as its system DDR1. The note with it: read-out: apparent Kd; compound concentrations: 100 nM and 1000 nM (sheet 'Samples'), CATDS: 5.0291994189884899E-2; n = 1.
A further experiment relates to DDR2. To be noted: read-out: apparent Kd; compound concentrations: 100 nM and 1000 nM (sheet 'Samples'), CATDS: 3.5910243594836001E-2; n = 1.
Another experiment relates to GAK. To be noted: read-out: apparent Kd; compound concentrations: 100 nM and 1000 nM (sheet 'Samples'), CATDS: 5.4860090777902201E-2; n = 1.
The next experiment concerns MAPK10. The note with it: read-out: apparent Kd, compound concentrations: 100 nM and 1000 nM (sheet 'Samples'), n = 1.
For the next experiment, the system named is MAPK11. To be noted: read-out: apparent Kd, n = 1.
The subject of the next experiment is MAPK14. To be noted: read-out: apparent Kd, n = 1.
Another experiment deals with MAPK8. To be noted: read-out: apparent Kd; compound concentrations: 100 nM and 1000 nM (sheet 'Samples'), CATDS: 4.6835981276276903E-2; n = 1.
For the next experiment, the system named is MAPK9. To be noted: read-out: apparent Kd, compound concentrations: 100 nM and 1000 nM (sheet 'Samples'), n = 1.
For the next experiment, the system named is MAPKAPK2. To be noted: read-out: apparent Kd, n = 1.
The subject of another experiment is PIK3CA. The note with it: read-out: apparent Kd; compound concentrations: 100 nM and 1000 nM (sheet 'Samples'), CATDS: 4.2523993136959801E-2; n = 1.
The test system of another experiment is PIK3CD. The note with it: read-out: apparent Kd; compound concentrations: 100 nM and 1000 nM (sheet 'Samples'), CATDS: 5.28736711934766E-2; n = 1.
The test system of a further experiment is PRKD2. To be noted: read-out: apparent Kd; compound concentrations: 100 nM and 1000 nM (sheet 'Samples'), CATDS: 3.2417406243743098E-2; n = 1.
Another experiment has as its system PRKD3. To be noted: read-out: apparent Kd; compound concentrations: 100 nM and 1000 nM (sheet 'Samples'), CATDS: 3.0540590804978299E-2; n = 1.
The next experiment relates to RIPK2. To be noted: read-out: apparent Kd; compound concentrations: 100 nM and 1000 nM (sheet 'Samples'), CATDS: 3.5796504024636501E-2; n = 1.
A further experiment concerns TNIK. To be noted: read-out: apparent Kd; compound concentrations: 100 nM and 1000 nM (sheet 'Samples'), CATDS: 3.1361492555590703E-2; n = 1.
The test system of the next experiment is MAP2K2. To be noted: read-out: apparent Kd; compound concentrations:100 nM and 1000 nM (sheet 'Samples'); n = 1.
For a further experiment, the system named is RAB6A;RAB6B. To be noted: read-out: apparent Kd; compound concentrations:100 nM and 1000 nM (sheet 'Samples'); n = 1.
For the next experiment, the system named is CLK1. To be noted: read-out: apparent Kd; compound concentrations: 100 nM and 1000 nM (sheet 'Samples'), CATDS: 8.2490921109223694E-2; n = 1.
The next experiment relates to CLK4. To be noted: read-out: apparent Kd; compound concentrations: 100 nM and 1000 nM (sheet 'Samples'), CATDS: 9.1933960168397902E-2; n = 1.
The next experiment concerns FER. The note with it: read-out: apparent Kd; compound concentrations: 100 nM and 1000 nM (sheet 'Samples'), CATDS: 0.191525182518377; n = 1.
A further experiment concerns FES. The note with it: read-out: apparent Kd; compound concentrations: 100 nM and 1000 nM (sheet 'Samples'), CATDS: 0.141762780842772; n = 1.
The next experiment relates to IGF1R. To be noted: read-out: apparent Kd; compound concentrations: 100 nM and 1000 nM (sheet 'Samples'), CATDS: 0.28711469302714299; n = 1.
A further experiment concerns INSR. The note with it: read-out: apparent Kd; compound concentrations: 100 nM and 1000 nM (sheet 'Samples'), CATDS: 0.56670438264140999; n = 1.
The test system of another experiment is PLK1. To be noted: read-out: apparent Kd; compound concentrations: 100 nM and 1000 nM (sheet 'Samples'), CATDS: 8.4906950641747497E-2; n = 1.
The next experiment deals with PTK2. The note with it: read-out: apparent Kd; compound concentrations: 100 nM and 1000 nM (sheet 'Samples'), CATDS: 8.5472412677607995E-2; n = 1.
The mark [1] stands for this setting: compound concentrations:100 nM and 1000 nM (sheet 'Samples').

As for `CCNc1nccc(-c2c(-c3ccc(F)cc3)ncn2C2CCN(C)CC2)n1` [SB-226605], the potency estimated from few doses in the experiment on CSNK1A1 was 54.1 nM; in the experiment on CSNK1D (compound concentrations: 100 nM and 1000 nM (sheet 'Samples'), CATDS: 0.15961937746466701), 6.16 nM; in the experiment on CSNK1E (compound concentrations: 100 nM and 1000 nM (sheet 'Samples'), CATDS: 8.6582359742075399E-2), 24.7 nM; in the experiment on DDR1, 116 nM; in the experiment with DDR2 it was 495 nM; with GAK, 87 nM. Besides, the potency estimated from few doses with MAPK10 (CATDS: 6.8740436071955194E-2) was 44.8 nM; in the experiment on MAPK11 (compound concentrations: 100 nM and 1000 nM (sheet 'Samples'), CATDS: 3.4840518040238501E-2), 589 nM; with MAPK14 (compound concentrations: 100 nM and 1000 nM (sheet 'Samples'), CATDS: 0.16984831376033699) it was 5.38 nM; with MAPK8, 150 nM; with MAPK9 (CATDS: 9.88487925087526E-2) it was 18 nM; in the experiment with MAPKAPK2 (compound concentrations: 100 nM and 1000 nM (sheet 'Samples'), CATDS: 7.0385751931635404E-2) it was 42 nM. The potency estimated from few doses in the experiment on PIK3CA was 220 nM; in the experiment with PIK3CD, 98.1 nM; with PRKD2, 939 nM; in the experiment with PRKD3, 1520 nM; in the experiment on RIPK2, 504 nM; with TNIK it was 1210 nM.

For the compound `CCc1ccc(Oc2nccc(-c3c(-c4ccc(F)cc4)ncn3C3CCNCC3)n2)cc1` [SB-242719], the potency estimated from few doses in the experiment with CSNK1D (setting [1]) is 419 nM; in the experiment on CSNK1E (setting [1]), 760 nM; in the experiment with MAP2K2 it was 2280 nM; in the experiment with MAPK11 (setting [1]), 779 nM; in the experiment with MAPK14 (setting [1]), 24.4 nM; with MAPKAPK2 (setting [1]), 13.3 nM. Also, the potency estimated from few doses in the experiment on RAB6A;RAB6B was 1360 nM.

As for `Fc1ccc(-c2ncn(C3CCNCC3)c2-c2ccnc(Oc3ccc(-c4ccccc4)cc3)n2)cc1` [SB-245391], the potency estimated from few doses in the experiment with CSNK1D (setting [1]) is 486 nM; with CSNK1E (setting [1]), 1840 nM; with MAPK14 (setting [1]), 424 nM; in the experiment with MAPKAPK2 (setting [1]) it was 116 nM.

On to `Fc1ccc(-c2ncn(CCCN3CCOCC3)c2-c2ccncc2)cc1` [SB-210313], for which the potency estimated from few doses with CSNK1D (compound concentrations: 100 nM and 1000 nM (sheet 'Samples'), CATDS: 0.19836678982407999) is 1230 nM; with CSNK1E (compound concentrations: 100 nM and 1000 nM (sheet 'Samples'), CATDS: 0.16080040098047499), 2020 nM; with MAPK10 (CATDS: 0.188105641093985), 1380 nM; in the experiment with MAPK14 (compound concentrations: 100 nM and 1000 nM (sheet 'Samples'), CATDS: 0.26893269490410898), 706 nM; in the experiment on MAPK9 (CATDS: 0.212522711291111), 1070 nM.

For the compound `N#Cc1ccc(Oc2nccc(-c3c(-c4ccc(F)cc4)ncn3C3CCNCC3)n2)cc1` [SB-242721], the potency estimated from few doses is 710 nM with CSNK1D (setting [1]), 1740 nM in the experiment on CSNK1E (setting [1]), 844 nM in the experiment with MAPK14 (setting [1]) and 496 nM in the experiment with MAPKAPK2 (setting [1]).

Consider `COc1cc2c(cc1Nc1nc(Nc3ccsc3C(N)=O)c3cc[nH]c3n1)N(C(=O)CN(C)C)CCC2` [GSK2110236A], for which the potency estimated from few doses in the experiment on CLK1 was 1090 nM; in the experiment with CLK4 it was 641 nM; in the experiment with FER, 44.5 nM; in the experiment on FES, 115 nM; with IGF1R, 16.3 nM; in the experiment with INSR it was 4.73 nM. For the same compound, the potency estimated from few doses in the experiment on PLK1 was 940 nM; in the experiment on PTK2, 909 nM.
